About 79,000 compounds went through this panel and 15% of them were active in at least one assay; those are over-represented in the sample as a whole. Activity calls are given as the source filed them. Rule as the data show it: active = growth inhibition above about 70%; inactive = the rest.
Experiments:
[1] = NCI Yeast Anticancer Drug Screen. Data for the rad52 strain (AID 147);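 also: 0% = growth of vehicle-treated control cultures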; conditions: S. cerevisiae rad52 mutant growth inhibition, stronger effect = higher value
Procedure, shortened: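 Growth of repair-deficient yeast cells was compared between compound-treated and vehicle-treated cultures to give percent inhibition.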

[2] = NCI Yeast Anticancer Drug Screen. Data for the wt1 strain (AID 149);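 also: 0% = growth of vehicle-treated wt1 cultures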; conditions: S. cerevisiae wt1 strain (SPY 50644) growth inhibition, stronger effect = higher value
Procedure, shortened: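 Measured: growth of wt1 yeast under compound versus vehicle treatment, reported as inhibition.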

[3] = NCI Yeast Anticancer Drug Screen. Data for the rad50EPP+ strain (AID 151);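 also: 0% = growth of vehicle-treated control cultures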; conditions: S. cerevisiae rad50 mutant strain, stronger effect = higher value
Procedure, shortened: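 Measured: growth inhibition of rad50EPP+ yeast. Reference: vehicle-treated controls. Screen uses strains with defined genetic alterations in DNA damage repair or cell cycle control.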

[4] = NCI Yeast Anticancer Drug Screen. Data for the mgt1 strain (AID 153); conditions: S. cerevisiae mgt1 mutant growth inhibition, stronger effect = higher value
Procedure, shortened: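 Compounds were applied to mgt1 mutant yeast, and growth was then compared against vehicle-treated control cultures to give percent inhibition.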

[5] = NCI Yeast Anticancer Drug Screen. Data for the rad50 strain (AID 155);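 also: 0% = growth of vehicle-only cultures of the same strain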; conditions: S. cerevisiae rad50 strain growth inhibition, stronger effect = higher value
Procedure, shortened: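 Growth of the mutant yeast was measured after compound exposure and referenced to vehicle-treated cultures.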

[6] = NCI Yeast Anticancer Drug Screen. Data for the mec2-1 strain (AID 157); conditions: S. cerevisiae mec2-1 strain, stronger effect = higher value
Procedure, shortened: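 Compounds were applied to mec2-1 yeast cells. Their growth was then compared with that of vehicle-treated cultures to give growth inhibition.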

[7] = NCI Yeast Anticancer Drug Screen. Data for the rad14 strain (AID 159);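 also: 0% = growth of vehicle-treated control cultures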; conditions: S. cerevisiae rad14 strain growth inhibition, stronger effect = higher value
Procedure, shortened: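 Here, inhibition of yeast growth was measured after compound exposure, using a strain with a genetic defect in DNA damage repair and vehicle-treated cultures as the reference.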

[8] = NCI Yeast Anticancer Drug Screen. Data for the sgs1 mgt1 strain (AID 161);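 also: 0% = growth of cultures given vehicle only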; conditions: S. cerevisiae sgs1 mgt1 strain, stronger effect = higher value
Procedure, shortened: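 Percent growth inhibition was derived by comparing compound-exposed mutant yeast with vehicle-exposed cultures. The strain carries alterations in DNA damage repair.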

[9] = NCI Yeast Anticancer Drug Screen. Data for the cln2 rad14 strain (AID 165);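 also: 0% = growth equal to vehicle treated cultures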; conditions: S. cerevisiae cln2 rad14 strain, stronger effect = higher value
Procedure, shortened: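 Strain: cln2 rad14 yeast, altered in cell cycle control and DNA damage repair. Read-out: growth inhibition vs vehicle.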

[10] = NCI Yeast Anticancer Drug Screen. Data for the bub3 strain (AID 167); conditions: S. cerevisiae bub3 mutant strain, stronger effect = higher value
Procedure, shortened: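 Whole-cell yeast assay. The mutant strain was incubated with compounds, and growth inhibition was determined by comparison with vehicle-treated cells.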

[11] = NCI Yeast Anticancer Drug Screen. Data for the wt2 strain (AID 169);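 also: 0% = growth of vehicle-treated yeast cultures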; conditions: S. cerevisiae wt2 strain growth inhibition, stronger effect = higher value
Procedure, shortened: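 Growth of compound-treated yeast is measured and expressed as inhibition relative to vehicle-only controls.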

[12] = NCI Yeast Anticancer Drug Screen. Data for the mlh1 strain (AID 171);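 also: 0% = growth of vehicle-treated control cultures of the same strain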; conditions: S. cerevisiae mlh1 strain growth inhibition, stronger effect = higher value
Procedure, shortened: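 Test agents were incubated with yeast bearing a defined DNA damage repair or cell cycle control alteration; values are growth inhibition normalised to vehicle-treated cultures.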

[13] = NCI Yeast Anticancer Drug Screen. Data for the sgs1 strain (AID 173);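 also: 0% = growth of vehicle-only control cultures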; conditions: S. cerevisiae sgs1 mutant, stronger effect = higher value
Procedure, shortened: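 Strain with an altered DNA repair or cell cycle pathway exposed to compound. Growth then measured. Value = inhibition versus vehicle control.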

[14] = NCI Yeast Anticancer Drug Screen. Data for the mlh1 rad18 strain (AID 175); conditions: S. cerevisiae mlh1 rad18 strain growth inhibition, stronger effect = higher value
Procedure, shortened: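 A repair-deficient yeast strain is exposed to test compound, and growth is scored relative to vehicle-treated controls.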

[15] = NCI Yeast Anticancer Drug Screen. Data for the rad18 strain (AID 177); conditions: S. cerevisiae rad18 mutant growth inhibition, stronger effect = higher value
Procedure, shortened: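 DNA-repair-defective yeast; compound treatment; growth inhibition scored against vehicle.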

[16] = at 5.0 µM (retest, dose inferred, filed as 0.5)
[17] = at 50.0 µM (retest, dose inferred, filed as 5.0)

Measured: growth inhibition

OCC1OC(OCC(O)C(O)C(O)C(/C=N/Nc2ccccc2)=N/Nc2ccccc2)C(O)C(O)C1O (stereo not drawn)
active: [5]; at 50.0 µM 99.2% | [6]; at 50.0 µM 99.5% | [8]; at 50.0 µM 93.3% | [9]; at 50.0 µM 99.3% | [10]; at 50.0 µM 99.2% | [14]; at 50.0 µM 99.4% | [15]; at 100.0 µM 81%
inactive: [1]; at 1.2 µM 2% | [1]; at 3.7 µM 9% | [1]; at 11.0 µM 16% | [1]; at 33.0 µM 18% | [1]; at 100.0 µM 45% | [2]; at 1.2 µM 4% | [2]; at 3.7 µM 17% | [2]; at 11.0 µM 21% | [2]; at 33.0 µM 24% | [2]; at 100.0 µM 28% | [3]; at 1.2 µM 9% | [3]; at 3.7 µM 30% | [3]; at 11.0 µM 38% | [3]; at 33.0 µM 40% | [3]; at 100.0 µM 37% | [4]; at 1.2 µM 3% | [4]; at 3.7 µM 12% | [4]; at 11.0 µM 11% | [4]; at 33.0 µM 11% | [4]; at 100.0 µM 5% | [5]; at 1.2 µM -5% | [5]; at 3.7 µM 13% | [5]; [16] 15% | [5]; at 11.0 µM 29% | [5]; at 33.0 µM 32% | [5]; [17] 22% | [5]; at 100.0 µM 55% | [6]; at 1.2 µM -2% | [6]; at 3.7 µM 16% | [6]; [16] 1% | [6]; at 11.0 µM 20% | [6]; at 33.0 µM 31% | [6]; [17] 13% | [6]; at 100.0 µM 68% | [7]; at 1.2 µM -1% | [7]; at 3.7 µM 1% | [7]; at 11.0 µM 4% | [7]; at 33.0 µM 9% | [7]; at 100.0 µM 28% | [8]; [16] 7% | [8]; [17] -2% | [9]; [16] 7% | [9]; [17] -1% | [10]; at 1.2 µM 2% | [10]; at 3.7 µM 9% | [10]; [16] 12% | [10]; at 11.0 µM 10% | [10]; at 33.0 µM 12% | [10]; [17] 41% | [10]; at 100.0 µM 47% | [11]; at 1.2 µM 1% | [11]; at 3.7 µM 7% | [11]; at 11.0 µM 20% | [11]; at 33.0 µM 17% | [11]; at 100.0 µM 17% | [12]; at 1.2 µM -2% | [12]; at 3.7 µM 4% | [12]; at 11.0 µM 8% | [12]; at 33.0 µM 11% | [12]; at 100.0 µM 30% | [13]; at 1.2 µM 3% | [13]; at 3.7 µM 13% | [13]; at 11.0 µM 16% | [13]; at 33.0 µM 19% | [13]; at 100.0 µM 35% | [14]; [16] 18% | [14]; [17] 31% | [15]; at 1.2 µM 7% | [15]; at 3.7 µM 25% | [15]; at 11.0 µM 30% | [15]; at 33.0 µM 39%

Source: PubChem BioAssay (NCI)
